Efflux pump mplx: inhibitors of Candida efflux pumps in yeast, primary screen, S. cerevisiae, Nile Red, multiplex. AID 485275, 2010. hit rate 0.44% among 330,000. S. cerevisiae Candida pump triplex. inhibition, % at 10 µM;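 active = plate passing quality check with inhibition over a set limit, or well fluorescence over plate mean plus 4 SD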;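 also: Nile Red retained in pooled yeast measured as flow cytometry median fluorescence; 0% = buffer negative control and 100% = Enniatin B positive control; higher means more Nile Red kept so more efflux inhibition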
Bfl-1 A1 inh: caspase 3/7 activation in MEF A1-2A-BIM cells, primary screen, A1 inhibitor project, cell-based, luminescence, HTS. hit rate 0.066% among 330,000. caspase activation, % (no concentration beside the values). Caspase-Glo 3/7 luminescence, 3 h; percent of clofoctol response, vehicle zero;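 active = over half of replicate activation scores above 10%, or exactly half above 10 with the replicate mean above 10; inconclusive = replicate mean below 10 yet half the replicates above 10; inactive = over half of replicates below 10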
AHR act: AHR activators, primary screen, cell-based, luminescence, luciferase reporter, human | Aryl hydrocarbon receptor (Homo sapiens), P35869 | AHR-responsive luciferase reporter cells | activation, % at 5 µM | hit rate 2.5% among 320,000 | AID 2796, 2010; in the data active = activation above about 47%;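 also: 0% = vehicle wells and 100% = reference agonist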
VLA-4 inh: inhibition in human VLA-4 binding assay, primary screen, VLA-4 allosteric modulator project, MLPCN library, flow cytometry, VLA-4 expressing cells; Integrin alpha-4 (Homo sapiens), P13612; ligand binding flow cytometry; inhibition, % (about 7 µM as worked out from the volumes in the protocol); hit rate 0.2% among 330,000; in the data active = inhibition above about 50%
Mot1-301 SUMO: yeast Mot1-301 growth rescue at high temperature, primary screen, SUMOylation pathway inhibitor project, S. cerevisiae, ATP luminescence, 38.5C | S. cerevisiae Mot1-301 growth rescue; percent above DMSO median, 100 means doubled | growth rescue, % at 18.8 µM | hit rate 1% among 320,000 | AID 2716, 2010;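 active = every valid replicate shows activation above 250% relative to neutral control wells; inactive = the rest, any valid replicate at or below 250%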;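 also: OY570 slx delta 5 strain wells were the positive control but not used for scaling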
ALR H2O2 inh: inhibitors of human ALR sulfhydryl oxidase, primary screen, biochemical, H2O2 detection, HRP-luminol luminescence, single point; FAD-linked sulfhydryl oxidase ALR (Homo sapiens), P55789; purified ALR, DTT oxidation; inhibition, % (no concentration beside the values); hit rate 3.8% among 290,000; AID 485317, 2010;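 active = mean replicate inhibition above about 79%, with every replicate also reaching it, limit read from the data; inconclusive = only one of the two criteria met; inactive = mean below limit and not every replicate reaching it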
The depositor's hits bear a star; i = inactive; ? = inconclusive; · = no result given. This is a sample that favours compounds with a hit; in the whole collection about 7.2% have one here.

SMILES	Efflux pump mplx	Bfl-1 A1 inh	AHR act	VLA-4 inh	Mot1-301 SUMO	ALR H2O2 inh
O=C(/C(=N/N=C/c1ccc(O)c(O)c1O)c1ccccc1)c1ccccc1	0.0	-0.6	-0.7	-4.9	10.4	98.7*
CN(CCCNC(=O)C1CCCN(S(=O)(=O)c2cnc[nH]2)C1)c1ccccc1 (stereo not drawn)	0.1	0.1	1.9	26.6	403.2	99.7*
CCOC(=O)c1cc(NC(=O)COC)ccc1O	0.1	0.3	0.0	2.8	-3.3	0.1
O=C(CSc1nnc2c3ccccc3c3ccccc3c2n1)Nc1ccccc1F	0.2	0.4	68.4*	-15.7	275.7	-1.8
O=c1[nH]nc(CNc2ccc(O)cc2)c2ccccc12	0.0	0.8	-2.0	-4.6	29.4	99.5*
Cc1ccccc1Cn1nnc(-c2ccc(F)cc2)n1	0.0	-0.1	-0.9	-6.6	2.3	92.9*
CCOC(=O)c1c(N/N=C/c2cccnc2)n[nH]c1C	0.0	0.4	51.6*	-1.5	16.5	49.4
C/C(=N\Nc1c(Cl)c(Cl)nc(C(=O)O)c1Cl)c1ccc(O)cc1	-0.1	0.1	50.0*	-4.4	8.2	·
O=C(N/N=C/c1sc(=O)n(-c2ccccc2)c1Cl)c1ccncc1	0.0	-0.8	3.6	-5.3	-3.0	97.8*
c1ccc2c(c1)CCCN2Cc1nnnn1CC1CCCO1 (stereo not drawn)	0.0	0.1	6.2	6.4	-8.5	26.3
COc1ccc(CC(=O)Nc2ccc(-c3cn4ccc(C)cc4n3)cc2)cc1	-0.1	0.1	-0.4	-5.6	·	-1.0
COc1ccc(NC(=O)CSc2nnc3ccc(-c4ccccn4)nn23)cc1OC	-0.1	0.2	-1.7	10.3	97.1	0.4
Cc1cc(C)c(C#N)c(SCC(=O)C(C)(C)C)n1	0.0	-0.8	59.2*	5.1	-1.4	-2.0
Cc1cc(C)cc(NC(=O)Cc2ccc(NC3=NC4CS(=O)(=O)CC4S3)cc2)c1 (stereo not drawn)	0.1	0.0	0.7	-7.8	-8.7	-4.5
Cc1ccc(CNC(=O)N2CCN(c3ccc(C)cc3)CC2)cc1	-0.1	0.0	-1.3	12.0	-12.4	-0.9
CCOC(=O)c1sc2ncn(/N=C/c3ccc(O)c(OC)c3)c(=O)c2c1C	0.0	-1.8	3.6	8.1	-18.7	4.5
Cc1ccc2c(c1)N(CCCC(=O)NCCCN1CCCCC1)C(=O)CO2	0.2	0.2	-0.4	6.0	-10.0	-18.3
Cn1cc(SCC(=O)N2CCN(c3ccccc3)CC2)c2ccccc21	0.1	0.7	11.8	17.0	-19.5	98.0*
COCCn1c(SCc2ccc(OC)c(F)c2)nnc1-c1ccncc1	0.0	0.0	1.3	3.5	5.0	·
CN(C)c1ccc(NC(=S)NCC2CCCO2)cc1 (stereo not drawn)	-0.4	-0.8	16.9	-6.9	8.4	99.5*
CN(c1ccccc1)S(=O)(=O)c1cc(Cl)ccc1Cl	0.0	-0.6	-0.6	51.3*	-3.0	-2.2
O=C(NCCc1ccccc1)c1ccccc1C(=O)NCCc1ccccc1	0.0	1.7	70.1*	4.3	22.7	-61.8
CC(=O)Nc1ccc2nc(-c3ccccn3)[nH]c2c1	0.0	-1.1	35.1	-3.2	15.7	-4.4
O=C(c1cc2ccccc2o1)N1CCN=C1SCc1cccnc1	-0.1	0.5	10.0	-3.4	7.7	98.6*
CN(C)c1ccc(C(=O)N2CCCC2)cc1	0.0	-0.6	-0.9	-3.6	·	98.4*
SMILES	Efflux pump mplx	Bfl-1 A1 inh	AHR act	VLA-4 inh	Mot1-301 SUMO	ALR H2O2 inh
CC(=O)C(=Nc1ccccc1Cl)NNc1ccc(Cl)cc1	0.4	0.1	15.5	-0.2	141.4	95.1*
Cc1cc(OCC(=O)NC2CCN(Cc3ccccc3)CC2)c2c(C)cc(=O)oc2c1	0.1	0.8	0.0	-1.6	-2.0	-1.0
COc1cccc(/C=N/Nc2snc(SC)c2C#N)c1O	-0.3	-10.2	38.6	36.3	-13.7	85.8*
Cc1cc[n+](CCc2ccccc2)cc1C	0.1	0.0	1.0	9.6	130.9	-1.3
O=C1ON=C(c2ccccc2)/C1=C/c1ccc(OS(=O)(=O)c2ccccc2)cc1	-0.4	-4.9	1.0	10.4	-10.0	8.0
Cc1cccc(-n2ncc3c2CCCC3NC(=O)Cc2c(C)noc2C)c1C (stereo not drawn)	0.6	-0.8	-0.9	27.1	-21.0	0.4
Cc1cccc(C)c1NC(=O)C(NS(=O)(=O)c1cccs1)c1ccccc1 (stereo not drawn)	0.4	1.6	23.7	1.7	0.3	·
O=C(Nc1cccc(F)c1)c1ccc2c(c1)OCCO2	0.1	-0.7	-8.5	-10.6	478.7*	3.5
O=C(Nc1cc(Cl)ccc1Oc1ccccc1)c1ccc(F)cc1	0.2	2.5	3.8	34.7	-0.7	-7.7
COc1ccc(C(=O)CSc2n[nH]c(-c3ccco3)n2)cc1	0.1	·	-1.1	-0.2	-14.9	-19.1
COc1ccccc1N1CC(C(=O)Nc2nnc(SC)s2)CC1=O (stereo not drawn)	2.3	-1.4	11.1	1.3	-0.5	0.1
COc1cc(NC(=O)CSc2nnc(-c3cc(C)on3)o2)cc(OC)c1	0.3	-1.4	12.9	-3.1	5.2	-6.8
O=c1[nH]c(N/N=C\c2ccc3c(c2)OCO3)nc2ccccc12	0.0	-5.5	56.7*	20.2	-9.2	4.6
C/C(=N\N=C(/C)c1cccc(N)c1)c1cccc(N)c1	-0.1	-1.7	-1.4	5.2	-0.7	-20.5
CC(=O)NS(=O)(=O)c1ccc(NC(=O)c2ccc(Br)o2)cc1	0.6	-1.4	2.1	0.6	-4.8	-6.2
CC(=O)Nc1ccccc1Oc1ccccc1	0.0	0.2	-1.4	7.7	-23.2	·
CCOC(=O)C1(Cc2ccc(Cl)cc2)CCN(Cc2cn(CC)nc2C)CC1	0.0	0.9	-0.8	9.5	304.2	0.9
O=[N+]([O-])c1ccc(N2CCN(CC3CCCCC3)CC2)cc1	-0.2	0.1	0.0	8.9	315.0	-0.7
O=C(O)Cn1c(=O)c2c3c(sc2n(Cc2ccc(Cl)cc2Cl)c1=O)CCCC3	0.1	0.5	·	5.9	44.5	76.5*
COc1c2ccoc2nc2c(OC)c(O)ccc12	0.1	-0.9	1.1	30.6	-21.0	99.4*
c1ccc(-c2noc(-c3ccccc3-c3ccccc3)n2)cc1	0.1	0.5	61.8*	12.1	5.9	-10.3
COc1ccc(NC(=O)CN(C)C(=O)c2oc3ccccc3c2C)cc1	-0.1	-0.6	13.1	7.7	-5.8	-3.4
COc1ccc(/C=N/NC(=O)c2ccc3nc[nH]c3c2)cc1	0.1	0.4	2.2	14.3	21.4	-10.7
CCCNC(=O)CSC1=N/C(=C/c2ccc(F)cc2)C(=O)N1CC	0.1	0.1	6.8	1.2	-2.3	97.1*
